For some of these results: Entries with a potency or affinity are not part of this list.
How the values were obtained:
Design in all cases: scale not given: direction of the effect not stated beside the values
[1] = biological target: Protein translocase subunit SecA (Escherichia coli (strain K12)) (UniProt P10408); test: Assay to Identify E. coli SecA ATPase Inhibitors; type: functional; conditions: 30 µM
[2] = biological target: T1, Ubiquitin-activating enzyme e1, putative (Leishmania donovani (strain BPK282A1)) (UniProt E9BSI1); test: Leishmania donovani Ubiquitin Activating Enzyme (LdE1); type: functional; conditions: 30 µM
T1 sequence (whole entry): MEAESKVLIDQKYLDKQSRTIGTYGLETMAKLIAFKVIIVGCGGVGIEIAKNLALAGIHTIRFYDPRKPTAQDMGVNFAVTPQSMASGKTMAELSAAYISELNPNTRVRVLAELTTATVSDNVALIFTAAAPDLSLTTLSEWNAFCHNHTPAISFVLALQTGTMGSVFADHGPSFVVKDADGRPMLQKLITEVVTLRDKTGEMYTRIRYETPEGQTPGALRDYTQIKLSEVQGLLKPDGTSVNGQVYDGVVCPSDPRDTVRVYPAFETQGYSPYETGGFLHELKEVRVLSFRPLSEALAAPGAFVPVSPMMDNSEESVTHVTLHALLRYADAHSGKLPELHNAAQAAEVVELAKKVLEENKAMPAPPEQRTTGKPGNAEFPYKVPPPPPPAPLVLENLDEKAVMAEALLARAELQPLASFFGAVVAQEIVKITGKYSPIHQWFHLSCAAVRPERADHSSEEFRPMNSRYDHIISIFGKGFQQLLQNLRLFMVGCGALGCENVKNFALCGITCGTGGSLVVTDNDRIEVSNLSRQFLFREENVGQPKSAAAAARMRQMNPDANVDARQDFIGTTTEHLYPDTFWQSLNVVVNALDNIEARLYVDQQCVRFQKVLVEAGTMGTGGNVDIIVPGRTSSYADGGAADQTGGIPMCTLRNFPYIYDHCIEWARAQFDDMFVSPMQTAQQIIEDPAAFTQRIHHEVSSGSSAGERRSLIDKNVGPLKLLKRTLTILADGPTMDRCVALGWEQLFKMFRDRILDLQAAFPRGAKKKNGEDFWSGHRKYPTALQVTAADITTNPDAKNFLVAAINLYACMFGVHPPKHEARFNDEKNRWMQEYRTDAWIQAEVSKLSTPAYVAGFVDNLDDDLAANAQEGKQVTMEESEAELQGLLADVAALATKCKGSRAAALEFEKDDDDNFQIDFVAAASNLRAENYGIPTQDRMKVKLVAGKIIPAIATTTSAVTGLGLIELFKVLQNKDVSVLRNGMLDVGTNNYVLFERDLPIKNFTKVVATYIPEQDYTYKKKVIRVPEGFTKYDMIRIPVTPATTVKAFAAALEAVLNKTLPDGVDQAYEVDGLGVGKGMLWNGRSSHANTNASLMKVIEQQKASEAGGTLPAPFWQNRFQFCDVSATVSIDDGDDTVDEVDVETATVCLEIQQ

[3] = biological target: AMP-activated protein kinase, AMPK (Homo sapiens) (UniProt P54646+O43741+P54619+Q9UGJ0+Q9Y478+Q13131+Q9UGI9); test: AMP-dependent Kinase enzyme assay. An in vitro enzyme assay that detects ADP turnover that is directly proportional to AMPK activity. This uses naive AMPK that is activated during the assay with MK-8722; type: functional; conditions: 30 µM
[4] = biological target: Sialic acid-binding Ig-like lectin 9 (Homo sapiens) (UniProt Q9Y336); test: Hs-Siglec9 ALPHAscreen SOP 20170721; conditions: 10 µM
Trypanosoma cruzi = test: Trypanosoma cruzi phosphomannomutase and mannose-1-phosphate guanylyltransferase assay; type: functional; conditions: 10 µM
[5] = biological target: T2, Arginase-2, mitochondrial (Homo sapiens) (UniProt P78540); test: in vitro enzyme assay to detect the production of urea directly proportional to the activity of Arginase II; type: functional; conditions: 33.3 µM; also: in the data most compounds retested in dose-response had high values
T2 sequence (whole entry): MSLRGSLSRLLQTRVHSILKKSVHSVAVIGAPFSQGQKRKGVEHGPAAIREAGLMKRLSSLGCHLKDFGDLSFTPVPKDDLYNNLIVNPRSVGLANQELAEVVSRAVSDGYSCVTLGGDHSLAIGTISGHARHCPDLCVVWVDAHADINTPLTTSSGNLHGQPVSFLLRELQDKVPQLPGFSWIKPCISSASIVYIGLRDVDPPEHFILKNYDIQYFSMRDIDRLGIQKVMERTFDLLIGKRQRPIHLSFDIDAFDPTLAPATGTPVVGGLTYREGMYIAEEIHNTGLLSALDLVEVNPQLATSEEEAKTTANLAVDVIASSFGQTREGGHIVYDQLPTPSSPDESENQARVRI

[6] = biological target: T3, Proteasome subunit beta (Trypanosoma cruzi) (UniProt O96673); test: Trypanosoma cruzi proteasome chymotrypsin-like activity (TcProtChymo) assay.; also: in the data most compounds retested in dose-response had high values; type: functional; conditions: 9.37 µM
T3 sequence (whole entry): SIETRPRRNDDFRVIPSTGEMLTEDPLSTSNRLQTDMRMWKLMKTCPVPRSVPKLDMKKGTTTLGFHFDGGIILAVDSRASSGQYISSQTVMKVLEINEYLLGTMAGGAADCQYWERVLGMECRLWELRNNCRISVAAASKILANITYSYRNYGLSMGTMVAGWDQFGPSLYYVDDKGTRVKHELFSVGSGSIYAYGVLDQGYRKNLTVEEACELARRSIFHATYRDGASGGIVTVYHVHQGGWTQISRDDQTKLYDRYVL

Homo sapiens = organism: Homo sapiens; test: To identify inhibition of the IFN signalling (Jak-Stat) pathway via expression of an eGFP reporter gene under the control of an IFN-stimulated response element (ISRE) containing MxA promoter.; type: functional; conditions: 30 µM
[7] = biological target: T4, Tyrosyl-tRNA synthetase, putative (Trypanosoma cruzi (strain CL Brener)) (UniProt Q4DSP6); test: Trypanosoma cruzi tyrosyl tRNA synthetase (TcYRS) _High Tyrosine SOP; type: functional; conditions: 30 µM; also: in the data most compounds retested in dose-response had high values
T4 sequence (whole entry): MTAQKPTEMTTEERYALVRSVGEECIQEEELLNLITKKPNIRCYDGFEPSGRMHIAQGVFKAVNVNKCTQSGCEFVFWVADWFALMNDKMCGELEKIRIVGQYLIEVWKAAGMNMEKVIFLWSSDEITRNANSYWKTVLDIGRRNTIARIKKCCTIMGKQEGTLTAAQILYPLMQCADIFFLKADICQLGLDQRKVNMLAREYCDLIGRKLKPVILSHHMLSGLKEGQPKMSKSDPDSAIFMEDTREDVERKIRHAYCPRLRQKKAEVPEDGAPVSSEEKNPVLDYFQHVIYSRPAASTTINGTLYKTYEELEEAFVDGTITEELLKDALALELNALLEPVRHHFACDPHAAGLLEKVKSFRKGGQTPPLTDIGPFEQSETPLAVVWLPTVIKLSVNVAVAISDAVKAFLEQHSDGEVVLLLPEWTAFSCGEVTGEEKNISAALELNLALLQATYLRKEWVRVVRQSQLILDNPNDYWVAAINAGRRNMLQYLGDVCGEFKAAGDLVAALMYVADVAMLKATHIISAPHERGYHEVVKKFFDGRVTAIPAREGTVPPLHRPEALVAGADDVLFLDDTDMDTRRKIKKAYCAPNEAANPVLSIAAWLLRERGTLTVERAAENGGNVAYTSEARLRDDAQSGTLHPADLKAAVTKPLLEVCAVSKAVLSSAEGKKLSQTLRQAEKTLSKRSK

[8] = biological target: T4, Tyrosyl-tRNA synthetase, putative (Trypanosoma cruzi (strain CL Brener)); test: Trypanosoma cruzi tyrosyl tRNA synthetase (TcYRS) SOP; type: functional; conditions: 30 µM
[9] = biological target: Chromo domain-containing protein 1 (Saccharomyces cerevisiae (strain ATCC 204508 / S288c) (Baker's yeast)) (UniProt P32657); test: ScCHD-1 Enzyme Inhibition Assay; type: functional; conditions: 30 µM; also: in the data most compounds retested in dose-response had high values
Sequence of Chromo domain-containing protein 1 (Saccharomyces cerevisiae (strain ATCC 204508 / S288c) (Baker's yeast)) (P32657 whole entry, the tested form may be a part): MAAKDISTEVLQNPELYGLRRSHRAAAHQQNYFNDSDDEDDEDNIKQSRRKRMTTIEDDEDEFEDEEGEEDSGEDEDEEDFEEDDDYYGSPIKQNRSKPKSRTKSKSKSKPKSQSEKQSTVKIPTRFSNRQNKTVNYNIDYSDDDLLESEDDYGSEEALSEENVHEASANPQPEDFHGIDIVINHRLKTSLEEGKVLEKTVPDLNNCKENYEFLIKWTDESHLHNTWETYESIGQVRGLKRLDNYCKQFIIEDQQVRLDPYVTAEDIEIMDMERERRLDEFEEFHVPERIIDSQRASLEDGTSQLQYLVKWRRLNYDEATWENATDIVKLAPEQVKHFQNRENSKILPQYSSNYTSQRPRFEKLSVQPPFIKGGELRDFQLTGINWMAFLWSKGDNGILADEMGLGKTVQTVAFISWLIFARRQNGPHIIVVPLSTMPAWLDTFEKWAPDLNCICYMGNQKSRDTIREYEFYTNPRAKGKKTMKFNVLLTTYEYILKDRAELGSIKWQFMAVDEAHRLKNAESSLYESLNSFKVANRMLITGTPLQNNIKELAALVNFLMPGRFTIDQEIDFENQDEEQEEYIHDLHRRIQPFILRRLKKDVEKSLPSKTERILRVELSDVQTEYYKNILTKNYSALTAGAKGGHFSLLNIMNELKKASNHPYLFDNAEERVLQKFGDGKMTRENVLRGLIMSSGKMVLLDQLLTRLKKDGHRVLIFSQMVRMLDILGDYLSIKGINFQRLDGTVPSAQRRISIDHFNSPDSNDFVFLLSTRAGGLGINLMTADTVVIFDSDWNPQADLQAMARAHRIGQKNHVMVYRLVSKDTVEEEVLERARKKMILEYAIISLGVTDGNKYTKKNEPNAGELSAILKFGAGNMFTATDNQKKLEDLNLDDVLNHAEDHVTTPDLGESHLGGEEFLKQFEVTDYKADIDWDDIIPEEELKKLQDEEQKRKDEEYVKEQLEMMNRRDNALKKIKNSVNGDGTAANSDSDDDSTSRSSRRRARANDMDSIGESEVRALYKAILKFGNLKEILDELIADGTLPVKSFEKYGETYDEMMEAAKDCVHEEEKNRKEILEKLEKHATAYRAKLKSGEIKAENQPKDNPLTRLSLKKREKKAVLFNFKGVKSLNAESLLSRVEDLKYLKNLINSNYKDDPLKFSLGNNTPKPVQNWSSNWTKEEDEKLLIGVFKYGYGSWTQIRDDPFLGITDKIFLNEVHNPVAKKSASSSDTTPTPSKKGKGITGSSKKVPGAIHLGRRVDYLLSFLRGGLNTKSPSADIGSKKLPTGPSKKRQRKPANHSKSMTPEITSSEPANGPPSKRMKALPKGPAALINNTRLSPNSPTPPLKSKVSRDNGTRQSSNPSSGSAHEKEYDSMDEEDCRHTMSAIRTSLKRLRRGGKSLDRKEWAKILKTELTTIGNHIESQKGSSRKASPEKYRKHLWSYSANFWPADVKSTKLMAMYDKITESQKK

Sequence of Sialic acid-binding Ig-like lectin 9 (Homo sapiens) (Q9Y336 whole entry): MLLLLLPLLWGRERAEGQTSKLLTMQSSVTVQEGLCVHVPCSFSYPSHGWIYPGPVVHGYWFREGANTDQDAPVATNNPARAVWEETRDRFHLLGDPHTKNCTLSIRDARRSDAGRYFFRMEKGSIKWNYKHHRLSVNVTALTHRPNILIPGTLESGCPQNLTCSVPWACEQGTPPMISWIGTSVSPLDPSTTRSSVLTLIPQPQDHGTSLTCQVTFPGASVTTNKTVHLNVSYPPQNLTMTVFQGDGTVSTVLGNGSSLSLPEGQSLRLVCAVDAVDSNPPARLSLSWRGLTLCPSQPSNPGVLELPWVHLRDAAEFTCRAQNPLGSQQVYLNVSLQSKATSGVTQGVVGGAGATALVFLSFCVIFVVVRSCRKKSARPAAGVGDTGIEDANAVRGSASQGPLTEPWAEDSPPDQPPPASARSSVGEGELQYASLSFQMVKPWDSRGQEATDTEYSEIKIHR
Sequence of Protein translocase subunit SecA (Escherichia coli (strain K12)) (P10408 whole entry): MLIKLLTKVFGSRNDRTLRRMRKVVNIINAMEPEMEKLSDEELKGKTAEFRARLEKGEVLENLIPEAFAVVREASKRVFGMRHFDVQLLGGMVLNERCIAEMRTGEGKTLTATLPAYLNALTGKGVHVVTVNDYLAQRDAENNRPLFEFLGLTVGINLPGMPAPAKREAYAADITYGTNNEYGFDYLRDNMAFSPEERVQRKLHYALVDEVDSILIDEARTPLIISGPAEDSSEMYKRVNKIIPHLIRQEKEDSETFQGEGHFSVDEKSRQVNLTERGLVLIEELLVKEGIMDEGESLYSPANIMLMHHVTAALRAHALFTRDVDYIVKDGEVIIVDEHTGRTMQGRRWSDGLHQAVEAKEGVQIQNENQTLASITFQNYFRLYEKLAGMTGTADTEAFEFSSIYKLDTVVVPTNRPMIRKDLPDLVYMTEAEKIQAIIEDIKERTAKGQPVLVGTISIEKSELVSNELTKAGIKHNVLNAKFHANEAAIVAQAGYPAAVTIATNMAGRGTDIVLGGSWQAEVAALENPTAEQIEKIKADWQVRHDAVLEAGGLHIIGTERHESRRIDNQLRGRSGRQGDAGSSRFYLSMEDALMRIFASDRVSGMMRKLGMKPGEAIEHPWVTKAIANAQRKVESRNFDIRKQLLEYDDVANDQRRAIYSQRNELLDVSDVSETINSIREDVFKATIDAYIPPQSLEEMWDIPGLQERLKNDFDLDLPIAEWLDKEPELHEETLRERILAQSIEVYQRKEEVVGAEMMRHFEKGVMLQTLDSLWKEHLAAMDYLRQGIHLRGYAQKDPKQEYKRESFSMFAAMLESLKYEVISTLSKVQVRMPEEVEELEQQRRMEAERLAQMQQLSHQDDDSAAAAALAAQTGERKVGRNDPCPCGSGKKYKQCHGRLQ

| SMILES | Percent Effect [1] | Percent Effect [2] | Percent Effect [3] | Percent Effect [4] | Percent Effect (Trypanosoma cruzi) | Percent Effect [5] | Percent Effect [6] | Percent Effect (Homo sapiens) | Percent Effect [7] | Percent Effect [8] | Percent Effect [9] |
| --- | --- | --- | --- | --- | --- | --- | --- | --- | --- | --- | --- |
| CC(Cn1ccnc1)NC(=O)NCCNC(=O)C(C)C (stereo not given) | 2.77% | 23.7% | -2.17% | -3.21% | 0.94% | -4.6% | 15.4% | 31.2% | 3.43% | 19.5% | -9.78% |
| O=C(Nc1ccccc1)C1CN(CC2CC2)CC12CCOCC2 (stereo not given) | -1.55% | 5.33% | 7.28% | -3.04% | -0.579% | -8.42% | 10.4% | -0.536% | -3.12% | -10% | -4.82% |
| CCc1ccc(C(=O)N2CCN(CC(C)O)CC2)o1 (stereo not given) | 0.315% | 21.1% | -5.4% | -6.92% | 5.08% | 6.13% | 16.2% | 3.74% | 1.47% | 19.5% | -12.7% |
| Cc1ccccc1NS(=O)(=O)c1cc2c(c(C(=O)O)c1)OCCO2 | -8.46% | 7.89% | 0.578% | -1.17% | -7.19% | -6.47% | 5.67% | 2.34% | 2.46% | 1.24% | 3.8% |
| Cc1cc(N2CCN(CCO)CC2)nc(-c2ccncc2)n1 | -0.472% | 5.26% | 0.962% | -2.69% | -0.876% | -8.28% | 21.6% | -0.921% | 7.45% | 7.79% | -4.96% |
| Cc1ccc(C(=O)N2CCC(Oc3ccc(F)cc3F)CC2)c(=O)[nH]1 | -4.74% | 5.26% | 3.18% | -2.22% | -7.52% | 1.53% | 8.69% | 43.4% | 0.49% | 4.88% | -4.43% |
| Cn1ccnc1COc1ccc(CO)cc1 | -1.04% | 5.2% | -1.87% | -8.74% | -5.06% | 8.19% | 6.59% | 36.8% | 3.88% | 14.6% | -8.46% |
| O=C(Nc1cnn(CCN2CCOCC2)c1)c1ccccn1 | -3.13% | 10.5% | 3.43% | 9.01% | 3.38% | 0% | 5.85% | -7.34% | 5.39% | 12.2% | 0.887% |
| COc1cc(C)nc(N2CCN(C(=O)c3ccccc3C)CC2)n1 | -6.89% | 2.7% | -5.76% | 17.5% | 8.4% | -13.2% | 1.8% | 9.59% | 5.42% | 18.5% | -18.4% |
| CN(CCc1ccccc1)Cc1cc(C(=O)N2CCN(C)C(=O)C2)no1 | -3.15% | 19.2% | -1.8% | 11% | 1.19% | -6.79% | 19.3% | 5.79% | 7.29% | 23.5% | -7.74% |
| Fc1ccc(-c2nnc(CN3CCCC3Cn3cncn3)o2)cc1 (stereo not given) | -1.9% | 5.2% | -0.239% | 9.41% | 6.93% | 0.712% | 7.26% | -14.3% | 4.85% | 19.5% | -10.5% |
| CN(C)c1ncccc1CNC(=O)N1CCCC1c1ccsc1 (stereo not given) | -9.33% | 18.2% | -4.46% | 4.94% | -2.43% | 0.712% | 2.2% | 1.32% | 5.83% | 14.6% | -6.19% |
| CC(C)NC(=O)N1CCc2nc(C(=O)NCc3ccccc3)sc2CC1 | -0.812% | 10.8% | 5.95% | -6.63% | -3.42% | 5.41% | 18.1% | 13.3% | 8.65% | 17.9% | -3.29% |
| Cc1nc(CN2C(=O)C[C@@H]3[C@@H]2CCN3C(=O)C2CCOCC2)cs1 | -0.279% | 8.22% | -5.72% | 3.96% | 4.17% | -5.19% | 8.82% | -4.21% | 1.04% | -3.7% | -3.04% |
| c1cnn(CC2CCCN2c2ncnc3sccc23)c1 (stereo not given) | -5.43% | -2.7% | 2.65% | 6.51% | -2.14% | 3.14% | -1.44% | 66.4% | 2.97% | -25.6% | 11.4% |
| CN(Cc1ccco1)C(=O)[C@H]1CSCN1C(=O)OC(C)(C)C | -4.45% | 15.8% | -5.01% | 13.2% | 5.7% | -4.32% | 8.21% | -0.327% | 4.43% | 13.6% | -3.35% |
| CN(Cc1ccco1)C[C@H]1OC[C@@H]2CCN(Cc3cccs3)C[C@@H]21 | 1.17% | -2.67% | 4.12% | 7.42% | -3.28% | -50.7% | -3.59% | -15.4% | -1.04% | -37.5% | -2.22% |
| O=C(NCCC1=CCCCC1)NCc1nnc2n1CCC2 | -2.33% | 15.8% | 1.86% | -11.8% | -5.88% | 7.91% | 6.18% | 7.88% | 7.39% | 16.1% | -8.65% |
| CN1CCN(Cc2ccccc2CNC(=O)c2ccc(Br)cc2F)CC1 | -2.05% | 5.41% | -1.3% | 7.25% | -1.86% | 3.72% | 3.35% | 9.27% | 5.38% | 11.1% | -4.37% |
| CC(C)NS(=O)(=O)c1cc(C(=O)O)cc(-c2ccc(CN(C)C)cc2)c1 | -8.02% | 0% | 5.48% | -7.27% | -3.81% | -0.248% | 13.7% | 0.283% | 0% | 1.24% | -4.61% |

Reference: ChEMBL document CHEMBL3988442, “University of Dundee, Small-Polar-MMV Screening Library” (2021)
